The nature of the test: qHTS profiling of the MIPE4 collection as inhibitors of Plasmodium falciparum (DD2) proliferation (Rep 2) (AID 743346). The note with it: P. falciparum Dd2 in erythrocytes, SYBR Green DNA, 72 h; at 28.5 µM unless noted. From the text: Plasmodium falciparum is a virulent malarial parasite that kills 1-2 million people worldwide each year. Transmitted by mosquitoes, the sporozoite form of the parasite enters the blood stream to infect hepatocytes, where they become merozoites that infect red blood cells (erythrocytes). Within erythrocytes, merozoites begin a […] cycle of growth and division, after which the parasite is released to infect new red blood cells. Gametocytes, which form within erythrocytes as well, circulate in the bloodstream and are ingested by the mosquito, thereby completing the life cycle. To profile malarial isolates for differential chemical responses and to identify inhibitors of malarial growth, an assay that measures P. falciparum growth and replication within erythrocytes was employed. This assay uses a DNA binding fluorescent dye (SYBR Green) to detect parasite DNA following cell lysis. Because mature erythrocytes lack DNA, only Plasmodium-derived DNA is detected.
The SYBR Green viability assay was adapted from a method described previously (Plouffe et al., 2008). For screening 3 ul culture medium was dispensed into 1536 well black clear bottom plates (Aurora Biotechnologies) using a Multidrop Combi (Thermo Fisher Scientific Inc.), 23 nL compounds in DMSO were added by a pin tool (Kalypsys), and 5 ul of erythrocytes infected with P. falciparum (0.3% parasitemia, 2.5% hematocrit final concentration) were added. The plates were incubated at 37 C in a humidified incubator in 5% CO2 for 72 h, and 2 ul lysis buffer (20 mM Tris HCl, 10 mM EDTA, 0.16% saponin, 1.6% triton X, 10X SYBR Green I supplied as 10,000X […] by Invitrogen) was added to each well. The plates were mixed for 25 sec with gentle shaking and incubated overnight at room temperature in the dark. The following morning, fluorescence intensity at 485(14) nm excitation and 535(25) nm emission wavelengths was measured on an EnVision (Perkin Elmer) plate reader. Plate reads were normalized relative to the control inhibitor (0.29 uM artemisinin) and vehicle (DMSO) wells present on each plate and then corrected by an algorithm using vehicle-only control plates at the beginning and end of the compound plate stack.
(Quantitative high-throughput screening tests each substance at several concentrations.)
Regarding `O=C(Nc1ccccc1Br)N[C@@H]1CCN(c2ccc(C(F)(F)F)cn2)C1`, the parasite growth, % of control (lower = inhibition) was 82.5%. Then `COC(=O)N[C@H](C(=O)N1CCC[C@@H]1c1ncc(-c2ccc(-c3ccc(-c4cnc([C@@H]5CCCN5C(=O)[C@@H](NC(=O)OC)C(C)C)[nH]4)cc3)cc2)[nH]1)C(C)C`, with 24.9%. Then `NC(=O)c1cccc(-c2cc(Nc3ccc(OC(F)(F)F)cc3)ncn2)c1`, with 23%; and `Cc1nc(N)sc1-c1ccnc(Nc2ccc(N3CCOCC3)cc2)n1`, with 16.4%; and `CCOC(CN1C(=O)[C@](CC(=O)Nc2ccc(C)cc2)(NC(=O)Nc2ccc(C)cc2)c2ccccc21)OCC`, with 26.1%. Next, `N[C@@]1(C(=O)O)CS(=O)(=O)[C@H]2[C@H](C(=O)O)[C@H]21`: 112%; `c1ccc2c(Cc3c[nH]c4ccccc34)c[nH]c2c1`: 22.5%; `CC(=O)Nc1ccc([C@H](C)C(=O)Nc2ncc(C(C)C)s2)cc1`: 7.23%. Consider `C[N+](C)(C)CC(=O)O`, for which the parasite growth, % of control (lower = inhibition) was 93.5%.

Take `Cn1cc(C=C2C(=O)Nc3cccnc32)c2ccccc21`: the parasite growth, % of control (lower = inhibition) came out at 53%. Then `CC=CCC(C)C(O)C1C(=O)NC(CC)C(=O)N(C)CC(=O)N(C)C(CC(C)C)C(=O)NC(C(C)C)C(=O)N(C)C(CC(C)C)C(=O)NC(C)C(=O)NC(C)C(=O)N(C)C(CC(C)C)C(=O)N(C)C(CC(C)C)C(=O)N(C)C(C(C)C)C(=O)N1C` (stereo not given), with 13.2%; and `CO[C@H]1C[C@@H]2CC[C@@H](C)[C@@](O)(O2)C(=O)C(=O)N2CCCC[C@@H]2C(=O)O[C@H]([C@H](C)C[C@@H]2CC[C@H](OC(=O)C(C)(CO)CO)[C@H](OC)C2)CC(=O)[C@H](C)C=C(C)[C@@H](O)[C@@H](OC)C(=O)[C@H](C)C[C@H](C)C=CC=CC=C1C`, with 9.78%. Then `NC[C@@H]1O[C@@H](O[C@H]2[C@@H](O)[C@H](O[C@@H]3[C@@H](O)[C@@H](N)C[C@H](N)[C@H]3O[C@H]3O[C@H](CN)[C@@H](O)[C@@H](O)[C@H]3N)O[C@H]2CO)[C@H](N)[C@@H](O)[C@@H]1O`, with 90%. Then `Cc1ccc(Nc2cc(-c3cccc(N4C(=O)c5ccccc5C4=O)c3)ncn2)cc1NS(C)(=O)=O`, with 76.5%; and `O=C(O)C=Cc1ccc(O)c(O)c1`, with 22.8%; and `COc1ccc(Cc2ccc(NC(N)=O)cc2)cc1-c1cccc(Cl)c1`, with 38.4%. Consider `O=C(Nc1ccccc1-c1cn2c(CN3CCNCC3)csc2n1)c1cnc2ccccc2n1`, for which the parasite growth, % of control (lower = inhibition) worked out at 12.5%. Regarding `COc1ccc(-c2coc3cc(O)cc(O)c3c2=O)cc1`, the parasite growth, % of control (lower = inhibition) was 46.3%.

With `C=CCc1ccc(O)c(-c2ccc(O)c(CC=C)c2)c1`, the parasite growth, % of control (lower = inhibition) is 27.4%. Then `CC(C)=CC[C@@H](O)C1=CC(=O)c2c(O)ccc(O)c2C1=O`, with 4.13%; and `O=c1c(-c2ccc(O)cc2)coc2cc(O)ccc12`, with 89.3%; and `CC(C)(C)COc1ccc(-n2cc(C(=O)O)cn2)cc1C#N`, with 76.9%. Then `CC(C)C[C@H](CC(=O)O)C(=O)N[C@@H](Cc1c[nH]c2ccccc12)C(=O)N[C@@H](C)c1ccccc1`, with 57.5%. Next, `CC(C)(C)Cn1c(N)nc2ccc(-c3[nH]c(C(C)(C)C)nc3-c3ccc(F)cc3)nc21`: 16%. Consider `CN(C)Cc1ccc(-c2nc3cccc4c3n2CCNC4=O)cc1`, for which the parasite growth, % of control (lower = inhibition) was determined as 73.5%.

For `CC(C)(C)OC(=O)N[C@H]1CCCCCC=C[C@@H]2C[C@@]2(C(=O)NS(=O)(=O)C2CC2)NC(=O)[C@@H]2C[C@@H](OC(=O)N3Cc4cccc(F)c4C3)CN2C1=O`, the parasite growth, % of control (lower = inhibition) was determined as 10.1%. Then `N#CC1(c2ccc(NC(=O)c3cccnc3NCc3ccncc3)cc2)CCCC1`, with 65.6%.

On to `Cc1ccc(C(C)(O)c2nc3ccccc3s2)c(C)c1` (stereo not given), for which the parasite growth, % of control (lower = inhibition) came out at 88.7%. Then `COc1ccc(-c2cc(=O)c3c(O)cc(O)cc3o2)cc1O`, with 43.3%. Then `Cc1cc(OCCCc2c(C(=O)O)n(Cc3cccnc3)c3c(-c4c(COc5ccc(N6CCN([S+](C)(=O)[O-])CC6)cc5)nn(C)c4C)cccc23)cc(C)c1Cl`, with 16%.

For the compound `CC=C(C)C(=O)O[C@H]1C(C)=C[C@]23C(=O)[C@@H](C=C(CO)[C@@H](O)[C@]12O)[C@H]1[C@@H](C[C@H]3C)C1(C)C`, the parasite growth, % of control (lower = inhibition) amounted to 28.1%. Then `O=C(CCN1CCN(C(=O)OCc2cc(Cl)cc(Cl)c2)CC1)c1ccc2[nH]c(=O)oc2c1`, with 85%.

For the compound `CCC(=O)O[C@]1(C(=O)CO)CC[C@H]2[C@@H]3CCC4=CC(=O)CC[C@]4(C)[C@@H]3CC[C@@]21C`, the parasite growth, % of control (lower = inhibition) worked out at 38.1%. With `O=C1c2ccccc2-[n+]2ccc3c([nH]c4ccccc43)c21`, the parasite growth, % of control (lower = inhibition) worked out at 16.6%. Then `N#C[C@H]1C[C@H]2C[C@@H]2N1C(=O)[C@@H](N)C12CC3CC(CC(O)(C3)C1)C2`, with 97%; and `O=C1C(Cl)=C(NCCN2CCOCC2)C(=O)c2ncccc21`, with 16%. Then `COc1cc(Nc2ncc(F)c(Nc3ccc4c(n3)NC(=O)C(C)(C)O4)n2)cc(OC)c1OC`, with 6.47%; and `CC(C)[C@H](CO)Nc1nc(Nc2ccc(C(=O)O)c(Cl)c2)c2ncn(C(C)C)c2n1`, with 29.5%. On to `CN(C)CCC=C1c2ccccc2COc2ccc(CC(=O)O)cc21`, for which the parasite growth, % of control (lower = inhibition) was found to be 121%. Turning to `CNC(=O)c1ccc2cc(C3(O)CCn4cncc43)ccc2c1` (stereo not given), the parasite growth, % of control (lower = inhibition) was found to be 74.8%.

The values are drawn from PubChem BioAssay (NCATS).
